Measurements as given in the supplement of paper PMC10849652.
About 8,800 targets were measured; listed, in parts, are those with a hit and a random draw of the rest. About 0.5% of all pairs of compound and target were hits.

What was measured:
Assay in all cases: log2 fold change, soluble protein after heating vs DMSO (PISA); higher = thermal stabilisation; K562 lysate, 10 uM; active = over 0.2 and 3.5 SD of the protein, either way, in both replicates (recomputed)
ibrutinib = compound: C=CC(=O)N1CCC[C@@H](n2nc(-c3ccc(Oc4ccccc4)cc3)c3c(N)ncnc32)C1 [ibrutinib]
In short: (§1)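 Pellets of K562 cells were dounce-homogenised in PBS pH 7.4 with 1 mM MgCl2, and the crude extract was held at 1 mg/mL protein for a 30 min treatment with 10 μM compound. Aliquots were heated for 3 min over 48°C-58°C and pooled before NP-40 was added to 0.5% at 4°C. The supernatant from 21,000xg for 90 min was quantified by TMTpro 16plex LC-MS/MS with channel sums equalised. Values are reported from duplicates as log-two fold change in thermal stability relative to solvent controls.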

[1] = compound: CC(=O)c1cnc2ccc(-c3cc(Cl)c(O)c(Cl)c3)nc2c1N[C@H]1CC[C@H](CN(C)C)CC1
In short: as §1

ralimetinib = compound: CC(C)(C)Cn1c(N)nc2ccc(-c3[nH]c(C(C)(C)C)nc3-c3ccc(F)cc3)nc21 [ralimetinib]
In short: as §1

[2] = compound: CC(C)(O)CC(=O)NCCn1ccc2ncnc(Nc3ccc(Oc4cccc(C(F)(F)F)c4)c(Cl)c3)c21
In short: as §1

[3] = compound: CC(C)C1=C2N=C(C=C(N2N=C1)NCC3=CC=CC=C3)NCCCCCCN
In short: as §1

[4] = compound: CC1=C(C(CC(=O)N1)C2=CC=C(C=C2)C(F)(F)F)C(=O)NC3=C(C=C4C(=C3)C=NN4)F
In short: as §1

[5] = compound: CC1=C(C2=C(C=C1)C(=O)C3=CC=CC=C3N2CCCN)C
In short: as §1

[6] = compound: CC1=C(C=C(C=C1)NC(=O)C2=CC(=CC=C2)C(C)(C)C#N)NC3=CC4=C(C=C3)N=CN(C4=O)C
In short: as §1

[7] = compound: CC1=C(C=C(C=C1)NC(=O)C2=CC(=CC=C2)N(C)C)NC(=O)C3=CC=C(C=C3)O
In short: as §1

[8] = compound: CC1=CC=C(C=C1)SC2=C3C=C(SC3=CN=C2)C(=O)N
In short: as §1

Measured: log2 fold change

ORC2 (UniProt Q13416)
Chain of UniProt Q13416 (Q13416 whole entry, looked up): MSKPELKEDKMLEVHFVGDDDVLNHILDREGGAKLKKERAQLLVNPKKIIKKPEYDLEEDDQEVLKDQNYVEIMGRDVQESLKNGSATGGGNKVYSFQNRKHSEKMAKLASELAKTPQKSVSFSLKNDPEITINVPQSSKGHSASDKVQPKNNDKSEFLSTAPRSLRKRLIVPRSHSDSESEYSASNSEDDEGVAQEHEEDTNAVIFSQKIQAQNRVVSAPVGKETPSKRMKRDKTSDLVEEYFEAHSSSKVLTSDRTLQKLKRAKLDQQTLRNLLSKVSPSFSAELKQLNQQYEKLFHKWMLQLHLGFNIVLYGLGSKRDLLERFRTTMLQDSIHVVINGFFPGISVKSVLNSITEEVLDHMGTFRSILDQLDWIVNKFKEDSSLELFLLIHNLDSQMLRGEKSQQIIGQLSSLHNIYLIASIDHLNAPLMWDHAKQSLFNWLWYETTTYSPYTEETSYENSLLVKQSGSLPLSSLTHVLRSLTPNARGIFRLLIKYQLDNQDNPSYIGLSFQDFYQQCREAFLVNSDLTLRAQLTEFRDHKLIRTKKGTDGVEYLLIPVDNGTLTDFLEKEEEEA
inactive: ibrutinib 0.012 | [1] -0.011 | ralimetinib 0.044 | [2] 0.032 | [3] -0.014 | [4] 0.016 | [5] -0.089 | [6] -0.005 | [7] -0.014 | [8] 0.021

NCOR1 (UniProt O75376)
inactive: ibrutinib 0.002 | [1] 0.015 | ralimetinib 0.021 | [2] -0.033 | [3] 0.014 | [4] 0.026 | [5] -0.026 | [6] 0 | [7] -0.006 | [8] -0.005

MRPS31 (UniProt Q92665)
inactive: ibrutinib -0.01 | [1] -0.039 | ralimetinib -0.006 | [2] -0.006 | [3] 0 | [4] -0.01 | [5] -0.071 | [6] -0.006 | [7] -0.022 | [8] -0.006

OGT (UniProt O15294)
Chain of UniProt O15294 (O15294 whole entry, looked up): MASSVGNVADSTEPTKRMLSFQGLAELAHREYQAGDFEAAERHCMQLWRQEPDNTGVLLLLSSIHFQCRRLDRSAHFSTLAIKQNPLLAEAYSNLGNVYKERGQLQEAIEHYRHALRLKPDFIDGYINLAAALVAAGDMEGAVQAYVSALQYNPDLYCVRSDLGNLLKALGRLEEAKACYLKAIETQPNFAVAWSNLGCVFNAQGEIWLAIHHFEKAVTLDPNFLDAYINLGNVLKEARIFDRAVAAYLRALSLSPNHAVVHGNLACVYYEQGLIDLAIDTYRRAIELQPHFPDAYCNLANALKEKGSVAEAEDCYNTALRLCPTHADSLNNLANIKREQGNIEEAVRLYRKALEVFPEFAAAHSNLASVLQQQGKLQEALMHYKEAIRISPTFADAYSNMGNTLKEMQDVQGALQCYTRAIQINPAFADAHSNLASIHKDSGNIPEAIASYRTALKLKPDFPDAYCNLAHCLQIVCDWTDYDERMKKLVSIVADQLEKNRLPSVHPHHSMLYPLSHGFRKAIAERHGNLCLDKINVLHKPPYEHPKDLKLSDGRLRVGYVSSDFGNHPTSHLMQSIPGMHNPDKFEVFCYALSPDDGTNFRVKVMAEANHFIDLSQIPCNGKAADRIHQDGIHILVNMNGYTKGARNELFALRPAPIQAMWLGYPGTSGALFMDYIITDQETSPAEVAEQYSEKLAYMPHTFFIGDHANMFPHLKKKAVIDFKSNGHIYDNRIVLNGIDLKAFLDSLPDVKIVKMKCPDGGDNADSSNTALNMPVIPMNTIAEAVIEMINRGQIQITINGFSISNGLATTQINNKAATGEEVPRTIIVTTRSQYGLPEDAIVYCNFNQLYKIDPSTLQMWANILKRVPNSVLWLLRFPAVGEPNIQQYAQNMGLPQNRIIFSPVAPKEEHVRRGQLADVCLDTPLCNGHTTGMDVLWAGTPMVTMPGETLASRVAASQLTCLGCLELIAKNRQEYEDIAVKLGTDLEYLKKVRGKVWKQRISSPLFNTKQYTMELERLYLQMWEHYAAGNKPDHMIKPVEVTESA
inactive: ibrutinib -0.035 | [1] -0.024 | ralimetinib 0.021 | [2] 0.023 | [3] -0.007 | [4] -0.009 | [5] -0.026 | [6] -0.014 | [7] 0.032 | [8] -0.005

NUF2 (UniProt Q9BZD4)
Chain of UniProt Q9BZD4 (Q9BZD4 whole entry, looked up): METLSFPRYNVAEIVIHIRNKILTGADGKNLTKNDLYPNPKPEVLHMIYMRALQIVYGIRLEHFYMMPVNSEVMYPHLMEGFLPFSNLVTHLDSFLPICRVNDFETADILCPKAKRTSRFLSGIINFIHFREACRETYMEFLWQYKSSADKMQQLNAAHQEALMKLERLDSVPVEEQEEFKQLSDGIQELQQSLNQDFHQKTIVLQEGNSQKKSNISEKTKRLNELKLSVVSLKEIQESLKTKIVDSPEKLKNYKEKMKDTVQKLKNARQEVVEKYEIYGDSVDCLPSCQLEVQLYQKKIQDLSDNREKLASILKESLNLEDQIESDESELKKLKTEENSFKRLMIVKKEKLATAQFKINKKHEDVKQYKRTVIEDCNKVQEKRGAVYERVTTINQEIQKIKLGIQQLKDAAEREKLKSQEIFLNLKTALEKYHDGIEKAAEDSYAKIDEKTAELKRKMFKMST
inactive: ibrutinib -0.052 | [1] -0.051 | ralimetinib 0.03 | [2] 0.015 | [3] -0.001 | [4] 0.018 | [5] 0.027 | [6] -0.011 | [7] 0.044 | [8] 0.009

OGFR (UniProt Q9NZT2)
inactive: ibrutinib -0.012 | [1] 0.02 | ralimetinib 0.007 | [2] -0.011 | [3] -0.008 | [4] 0.001 | [5] -0.016 | [6] -0.027 | [7] -0.003 | [8] 0.002

NCAPD3 (UniProt P42695)
inactive: ibrutinib 0.001 | [1] -0.017 | ralimetinib 0.043 | [2] -0.019 | [3] -0.008 | [4] 0.007 | [5] -0.024 | [6] -0.012 | [7] 0.036 | [8] -0.012

MTFP1 (UniProt Q9UDX5)
Chain of UniProt Q9UDX5 (Q9UDX5 whole entry, looked up): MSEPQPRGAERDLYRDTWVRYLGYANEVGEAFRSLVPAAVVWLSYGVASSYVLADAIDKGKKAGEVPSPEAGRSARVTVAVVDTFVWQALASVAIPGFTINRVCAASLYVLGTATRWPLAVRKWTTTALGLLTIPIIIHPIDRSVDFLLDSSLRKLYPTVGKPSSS
inactive: ibrutinib 0.097 | [1] -0.065 | ralimetinib -0.017 | [2] 0.079 | [3] -0.058 | [4] 0.018 | [5] 0.009 | [6] -0.011 | [7] -0.048 | [8] -0.001

NF1 (UniProt P21359)
inactive: ibrutinib 0.018 | [1] 0.02 | ralimetinib 0.07 | [2] -0.03 | [3] -0.009 | [4] 0.004 | [5] -0.02 | [6] 0.041 | [7] 0.007 | [8] -0.032

MVB12A (UniProt Q96EY5)
inactive: ibrutinib 0.049 | [1] 0.009 | ralimetinib -0.008 | [2] 0.001 | [3] -0.003 | [4] -0.015 | [5] 0.033 | [6] -0.015 | [7] 0.043 | [8] 0.02

OSGEP (UniProt Q9NPF4)
inactive: ibrutinib -0.009 | [1] 0.02 | ralimetinib 0.022 | [2] -0.03 | [3] -0.003 | [4] 0 | [5] 0.001 | [6] 0.012 | [7] -0.057 | [8] -0.002

NONO (UniProt Q15233)
inactive: ibrutinib -0.013 | [1] 0.006 | ralimetinib 0.008 | [2] -0.002 | [3] 0.006 | [4] -0.006 | [5] -0.006 | [6] -0.016 | [7] 0.015 | [8] 0.014

NR3C1 isoform 3 (UniProt P04150)
inactive: ibrutinib -0.168 | [1] -0.019 | ralimetinib -0.076 | [2] 0.04 | [3] 0.008 | [4] -0.031 | [5] 0.104 | [6] 0.024 | [7] -0.033 | [8] 0.055

NPTN (UniProt Q9Y639)
Chain of UniProt Q9Y639 (Q9Y639 whole entry, looked up): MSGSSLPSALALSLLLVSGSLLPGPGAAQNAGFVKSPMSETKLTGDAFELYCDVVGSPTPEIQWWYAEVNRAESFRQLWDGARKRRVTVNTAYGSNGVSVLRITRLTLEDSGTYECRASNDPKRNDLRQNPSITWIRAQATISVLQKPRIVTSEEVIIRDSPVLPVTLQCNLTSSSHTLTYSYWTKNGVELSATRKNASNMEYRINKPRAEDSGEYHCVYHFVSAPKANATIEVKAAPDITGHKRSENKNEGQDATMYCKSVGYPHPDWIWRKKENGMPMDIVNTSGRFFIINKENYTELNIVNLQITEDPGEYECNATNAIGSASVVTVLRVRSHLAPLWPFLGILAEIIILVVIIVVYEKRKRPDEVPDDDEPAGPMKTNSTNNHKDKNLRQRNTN
inactive: ibrutinib 0.069 | [1] 0.026 | ralimetinib 0.042 | [2] -0.009 | [3] 0.007 | [4] -0.02 | [5] -0.015 | [6] 0.038 | [7] 0.004 | [8] -0.046

NOSTRIN (UniProt Q8IVI9)
inactive: ibrutinib 0.025 | [1] -0.009 | ralimetinib 0.012 | [2] -0.041 | [3] -0.125 | [4] -0.032 | [5] -0.039 | [6] -0.019 | [7] 0.088 | [8] 0.012

NCAPG2 (UniProt Q86XI2)
inactive: ibrutinib 0.012 | [1] -0.029 | ralimetinib 0.018 | [2] 0.006 | [3] -0.009 | [4] 0.015 | [5] 0.05 | [6] -0.017 | [7] 0.001 | [8] -0.002

MTMR6 (UniProt Q9Y217)
inactive: ibrutinib 0.011 | [1] -0.02 | ralimetinib 0.041 | [2] 0.026 | [3] 0.043 | [4] -0.044 | [5] 0.006 | [6] 0.121 | [7] 0.011 | [8] -0.006

MTA3 (UniProt Q9BTC8)
inactive: ibrutinib -0.048 | [1] -0.023 | ralimetinib 0.009 | [2] 0.062 | [3] 0.01 | [4] -0.047 | [5] 0.031 | [6] -0.053 | [7] -0.052 | [8] -0.018

NMRAL1 (UniProt Q9HBL8)
Chain of UniProt Q9HBL8 (Q9HBL8 whole entry, looked up): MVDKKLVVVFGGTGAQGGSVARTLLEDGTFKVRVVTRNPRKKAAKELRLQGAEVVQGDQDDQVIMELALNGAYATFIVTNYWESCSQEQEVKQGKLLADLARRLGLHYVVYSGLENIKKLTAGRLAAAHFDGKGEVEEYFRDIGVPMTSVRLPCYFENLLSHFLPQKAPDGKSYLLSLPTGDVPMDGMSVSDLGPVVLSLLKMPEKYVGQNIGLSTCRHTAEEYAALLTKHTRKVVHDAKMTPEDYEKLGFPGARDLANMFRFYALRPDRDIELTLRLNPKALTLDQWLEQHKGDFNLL
inactive: ibrutinib 0.122 | [1] 0.021 | ralimetinib 0.06 | [2] 0.012 | [3] -0.03 | [4] 0.047 | [5] -0.048 | [6] -0.01 | [7] -0.016 | [8] 0

NDUFA4 (UniProt O00483)
Chain of UniProt O00483 (O00483 whole entry, looked up): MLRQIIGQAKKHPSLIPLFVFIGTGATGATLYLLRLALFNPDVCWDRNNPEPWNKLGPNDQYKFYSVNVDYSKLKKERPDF
inactive: ibrutinib 0.007 | [1] 0.199 | ralimetinib 0.022 | [2] 0.03 | [3] -0.068 | [4] -0.045 | [5] -0.036 | [6] -0.058 | [7] 0.009 | [8] -0.199

OLA1 (UniProt Q9NTK5)
inactive: ibrutinib 0.009 | [1] -0.002 | ralimetinib 0.015 | [2] 0.03 | [3] 0.02 | [4] -0.023 | [5] 0.023 | [6] -0.004 | [7] 0.029 | [8] 0.014

NDUFS1 isoform 2 (UniProt P28331)
inactive: ibrutinib -0.022 | [1] -0.009 | ralimetinib 0.014 | [2] -0.049 | [3] -0.041 | [4] 0.01 | [5] 0.007 | [6] -0.045 | [7] 0.005 | [8] 0.005

N6AMT1 (UniProt Q9Y5N5)
Chain of UniProt Q9Y5N5 (Q9Y5N5 whole entry, looked up, one chain of several): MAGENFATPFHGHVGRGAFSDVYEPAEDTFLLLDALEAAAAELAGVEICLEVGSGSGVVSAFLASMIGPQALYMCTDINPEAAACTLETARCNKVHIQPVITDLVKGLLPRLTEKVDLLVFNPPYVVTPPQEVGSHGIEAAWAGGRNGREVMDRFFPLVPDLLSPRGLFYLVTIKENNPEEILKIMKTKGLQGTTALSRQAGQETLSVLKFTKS
inactive: ibrutinib 0.103 | [1] -0.03 | ralimetinib 0.005 | [2] -0.006 | [3] 0.009 | [4] -0.045 | [5] -0.026 | [6] 0.01 | [7] 0.024 | [8] 0.027

NUP210 (UniProt Q8TEM1)
inactive: ibrutinib -0.029 | [1] -0.01 | ralimetinib -0.011 | [2] -0.075 | [3] -0.005 | [4] 0.024 | [5] -0.017 | [6] -0.005 | [7] -0.027 | [8] -0.012

MTOR (UniProt P42345)
inactive: ibrutinib -0.016 | [1] 0.001 | ralimetinib 0.018 | [2] -0.005 | [3] -0.043 | [4] 0.02 | [5] 0.019 | [6] 0.031 | [7] 0.058 | [8] -0.013

NUCB2 (UniProt P80303)
Chain of UniProt P80303 (P80303 whole entry, looked up): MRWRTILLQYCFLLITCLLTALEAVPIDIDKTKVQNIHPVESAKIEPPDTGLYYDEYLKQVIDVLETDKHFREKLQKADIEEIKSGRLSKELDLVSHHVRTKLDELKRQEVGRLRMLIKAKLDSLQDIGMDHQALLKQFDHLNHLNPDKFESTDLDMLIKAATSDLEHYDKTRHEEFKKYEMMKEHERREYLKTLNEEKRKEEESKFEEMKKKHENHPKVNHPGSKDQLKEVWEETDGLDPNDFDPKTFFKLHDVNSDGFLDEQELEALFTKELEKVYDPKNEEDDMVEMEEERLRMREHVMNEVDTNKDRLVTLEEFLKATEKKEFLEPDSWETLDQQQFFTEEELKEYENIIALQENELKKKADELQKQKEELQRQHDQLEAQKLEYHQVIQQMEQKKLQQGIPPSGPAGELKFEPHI
inactive: ibrutinib 0.025 | [1] 0.002 | ralimetinib -0.023 | [2] 0.01 | [3] 0.009 | [4] 0.04 | [5] -0.006 | [6] 0 | [7] -0.015 | [8] -0.014

NPLOC4 isoform 2 (UniProt Q8TAT6)
Chain of UniProt Q8TAT6 (Q8TAT6 whole entry, looked up): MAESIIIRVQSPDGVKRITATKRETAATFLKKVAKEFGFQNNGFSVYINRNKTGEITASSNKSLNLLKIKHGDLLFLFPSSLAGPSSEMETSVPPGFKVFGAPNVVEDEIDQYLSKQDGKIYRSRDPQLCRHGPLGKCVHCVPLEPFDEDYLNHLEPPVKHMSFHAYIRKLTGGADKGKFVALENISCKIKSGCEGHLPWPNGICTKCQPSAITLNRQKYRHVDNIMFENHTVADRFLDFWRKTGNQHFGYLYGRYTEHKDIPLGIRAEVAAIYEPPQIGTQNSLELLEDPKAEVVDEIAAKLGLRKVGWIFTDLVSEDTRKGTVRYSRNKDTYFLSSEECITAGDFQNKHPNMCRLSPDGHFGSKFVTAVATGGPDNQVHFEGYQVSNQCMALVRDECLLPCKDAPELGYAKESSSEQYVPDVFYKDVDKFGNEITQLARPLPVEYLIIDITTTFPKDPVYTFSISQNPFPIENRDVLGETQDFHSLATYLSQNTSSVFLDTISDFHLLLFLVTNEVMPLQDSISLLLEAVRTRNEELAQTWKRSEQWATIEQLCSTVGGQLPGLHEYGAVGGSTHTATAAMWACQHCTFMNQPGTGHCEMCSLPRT
inactive: ibrutinib -0.016 | [1] -0.015 | ralimetinib -0.01 | [2] -0.003 | [3] 0.027 | [4] -0.005 | [5] -0.009 | [6] 0.062 | [7] 0.018 | [8] -0.015

NOA1 (UniProt Q8NC60)
inactive: ibrutinib -0.024 | [1] -0.025 | ralimetinib 0.002 | [2] 0.034 | [3] 0.005 | [4] -0.064 | [5] -0.02 | [6] 0.002 | [7] -0.001 | [8] 0.02

NUB1 (UniProt Q9Y5A7)
Chain of UniProt Q9Y5A7 (Q9Y5A7 whole entry, looked up): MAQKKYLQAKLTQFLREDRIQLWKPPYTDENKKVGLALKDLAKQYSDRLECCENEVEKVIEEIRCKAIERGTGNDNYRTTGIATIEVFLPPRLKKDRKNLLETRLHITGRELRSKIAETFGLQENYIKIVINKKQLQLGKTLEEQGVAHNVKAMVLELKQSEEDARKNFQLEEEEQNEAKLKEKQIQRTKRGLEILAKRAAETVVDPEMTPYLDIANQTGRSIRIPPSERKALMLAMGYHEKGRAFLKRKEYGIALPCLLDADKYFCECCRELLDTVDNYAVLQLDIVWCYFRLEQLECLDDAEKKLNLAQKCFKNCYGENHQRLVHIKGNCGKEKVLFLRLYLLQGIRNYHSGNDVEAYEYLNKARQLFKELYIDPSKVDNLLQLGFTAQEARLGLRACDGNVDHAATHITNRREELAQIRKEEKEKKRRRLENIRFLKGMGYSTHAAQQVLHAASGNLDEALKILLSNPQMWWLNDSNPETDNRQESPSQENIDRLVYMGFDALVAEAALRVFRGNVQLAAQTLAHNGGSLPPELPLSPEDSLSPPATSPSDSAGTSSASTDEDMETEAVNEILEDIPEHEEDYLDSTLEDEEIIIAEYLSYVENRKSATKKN
inactive: ibrutinib -0.001 | [1] 0.022 | ralimetinib -0.003 | [2] 0.018 | [3] -0.027 | [4] 0.014 | [5] -0.009 | [6] -0.028 | [7] 0.008 | [8] 0.02

NEK7 (UniProt Q8TDX7)
inactive: ibrutinib 0.041 | [1] -0.041 | ralimetinib 0.063 | [2] -0.016 | [3] 0.034 | [4] -0.015 | [5] -0.048 | [6] -0.043 | [7] 0.053 | [8] 0.002
